ELG1 repair inh = inhibitors of ELG1-dependent DNA repair in HEK293T cells. HEK293T ELG1-luciferase reporter, luminescence, 16 h; DNA damage induced by 5-fluorouridine. Potency, µM (top dose mostly 46.1 µM), for inactives: top-dose activity change, negative = inhibition, hits mostly inhibitors. 2.3% of 330,000 active; note: nearly all actives have a fitted effect of over 55% in size
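Overnight (16 hr) co-exposure of 2,000 cells/well to 5-fluorouridine and compound at 37 °C preceded detection. Luciferase was quantified via ONE-Glo luminescence; loss of signal denotes inhibition.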
ALOX12 inh = blocks human arachidonate 12S-lipoxygenase; P18054; purified 12hLO, xylenol orange hydroperoxide absorbance; Potency, µM (titrated, usually from 108 µM), for the others: at the highest dose activity change, negative = inhibition, usual class: inhibitors; 1.1% of 580,000 active; AID 1671190
Target sequence (P18054 whole entry, looked up): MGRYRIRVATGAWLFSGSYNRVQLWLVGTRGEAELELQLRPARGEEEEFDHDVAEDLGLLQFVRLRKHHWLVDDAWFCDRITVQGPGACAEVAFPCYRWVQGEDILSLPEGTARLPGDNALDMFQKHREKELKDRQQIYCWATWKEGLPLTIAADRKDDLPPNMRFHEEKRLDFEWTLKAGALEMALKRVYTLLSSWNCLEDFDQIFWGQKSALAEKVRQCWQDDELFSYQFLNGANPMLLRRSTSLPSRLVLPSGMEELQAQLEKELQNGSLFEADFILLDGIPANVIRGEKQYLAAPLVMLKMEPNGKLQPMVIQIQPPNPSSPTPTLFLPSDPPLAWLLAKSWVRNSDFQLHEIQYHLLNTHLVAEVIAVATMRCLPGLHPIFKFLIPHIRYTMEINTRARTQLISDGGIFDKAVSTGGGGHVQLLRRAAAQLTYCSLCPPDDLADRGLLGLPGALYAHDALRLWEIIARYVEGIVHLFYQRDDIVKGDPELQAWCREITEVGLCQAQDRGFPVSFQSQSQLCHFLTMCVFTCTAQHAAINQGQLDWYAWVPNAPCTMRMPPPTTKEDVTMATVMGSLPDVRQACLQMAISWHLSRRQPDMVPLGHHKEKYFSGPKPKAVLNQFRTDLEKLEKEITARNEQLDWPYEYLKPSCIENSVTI
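Hydroperoxide product was detected by ferrous iron/xylenol orange as the 573 to 405 nm absorbance ratio. Arachidonic acid at 40 uM (final) was turned over for 30 min at room temperature by 150 nM human 12hLO, pH 7.0 Hepes buffer, after 15 min compound preincubation.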
DT40 TDP1 CPT = growth inhibition of DT40 Tdp1-/-;hTDP1 cells with camptothecin (screen for TDP1 inhibitors); AID 686979; 12% of 420,000 active; chicken DT40 Tdp1-/-;hTDP1 cells + 20 nM CPT, ATP luminescence, 48 h; Potency, µM (top dose mostly 46.2 µM), for inactives: top-dose activity change, negative = growth inhibition, actives largely listed as inhibitors; note: nearly all actives have a fitted effect of over 55% in size
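Chicken DT40 Tdp1-/- cells complemented with human TDP1, 400 cells/well, exposed to compounds plus 20 nM camptothecin for at least 48 h at 37 C; viability read as ATP content by CellTiter-Glo luminescence.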
VP16 counter = counter-screen for ROR gamma inhibitors: Gal4-VP16 reporter; Drosophila S2 Gal4-VP16 UAS-luciferase, luminescence, 20 h; Potency, µM (doses to about 53.6 µM), for inactives: at the top dose activity, negative = inhibition, most hits filed as inhibitors; 3.5% of 310,000 active; AID 2546;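 note: Gal4-VP16 expression switched on by copper sulfate through the metallothionein promoter; nearly all actives have a fitted effect of over 50% in size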
DT40 TDP1 no CPT = qHTS for Inhibitors of human tyrosyl-DNA phosphodiesterase 1 (TDP1): qHTS in cells in absence of CPT; DT40 Tdp1-/- hTDP1 cells, no CPT, ATP luminescence, 48 h; Potency, µM (highest dose often 46.2 µM), for inactives: at the top dose activity change, negative = growth inhibition, hits mostly inhibitors; 15% of 420,000 active; AID 686978, 2013; note: nearly all actives have a fitted effect of over 55% in size
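A cellular qHTS used chicken DT40 cells lacking endogenous Tdp1 but carrying stably transfected human TDP1. Compounds were applied without camptothecin, and cell growth kinetics were judged by ATP-dependent luminescence after ≥48 hr.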
RORgamma inh = blocks mouse ROR gamma transcriptional activity | Drosophila S2 Gal4-RORgamma UAS-luciferase reporter, 20 h | AID 2551 | 5.4% of 310,000 active | Potency, µM (top dose mostly 53.6 µM), for inactives: top-dose activity change, negative = inhibition, usual class: inhibitors | P51450; note: nearly all actives have a fitted effect of over 60% in size
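Stable Schneider cell line, Gal4 DNA-binding domain fused to ROR gamma, UAS-luciferase. Cmpd 1 hr RT → CuSO4 700 uM final → 20 hr RT → luciferase reagent 10 min → luminescence.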
Active calls of the source: *; [ ] = another dose, or the depositor's remark. Most compounds without a hit are left out; they make up all but 15% or so of the library. Calls come from the whole dose curve; as a rule, active = well fitted curve in the direction sought with a large enough effect; inconclusive = small, poorly fitted or top-dose-only effect, or another doubt; inactive = no such curve, though single readings can be large; an effect the other way counts as inactive or inconclusive. % is set by controls: 0 for no effect and ±100 for the full control effect; potency is the fitted concentration of half-maximal effect.

CCCCCCCc1ccc(-c2nnc(-c3ccc(Br)cc3)o2)cc1 was read as ALOX12 inh 11%.
C=CCOc1ccc(C(c2c(C(=O)O)[nH]c3ccccc23)c2c(C(=O)O)[nH]c3ccccc23)cc1 was read as ELG1 repair inh 4%, ALOX12 inh 28µM*, DT40 TDP1 CPT 12%, VP16 counter -9%, DT40 TDP1 no CPT -8% and RORgamma inh -16%.
Screening O=C(COc1ccc(S(=O)(=O)N2CCCC2)cc1)N1CCN(c2ccccc2F)CC1 returned ELG1 repair inh inconclusive, ALOX12 inh -10%, DT40 TDP1 CPT inconclusive, VP16 counter -5%, DT40 TDP1 no CPT inconclusive and RORgamma inh inconclusive.
CS(=O)(=O)N1CCCCC1C(=O)NC1CCCC1 (stereo not given) was read as ALOX12 inh 32%.
COc1ccc(C(=O)N2CCc3ccccc3C2)cc1S(=O)(=O)N1CCCC1 was read as ALOX12 inh 11%, DT40 TDP1 CPT inconclusive and DT40 TDP1 no CPT inconclusive.
Cc1cc(C(=O)NCc2ccc(Cl)cc2)c2c(C)nn(-c3ccccc3)c2n1 was read as ALOX12 inh -14%, DT40 TDP1 CPT -2% and DT40 TDP1 no CPT -17%.
For CCOC(=O)c1c(C)[nH]c(CCC(=O)NCc2ccccc2C)c1C the results were ALOX12 inh -25%, DT40 TDP1 CPT inconclusive and DT40 TDP1 no CPT 13µM*.
Screening Cc1sc2ncnc(NCCc3ccc(S(N)(=O)=O)cc3)c2c1C returned ELG1 repair inh 18µM*, ALOX12 inh 0%, DT40 TDP1 CPT 2.9µM*, VP16 counter 2.5µM*, DT40 TDP1 no CPT 1.5µM* and RORgamma inh 8.9µM*.
Screening CCCn1c(=O)sc2cc(NC(=O)c3ccccc3Cl)ccc21 returned ALOX12 inh -13%, DT40 TDP1 CPT 21µM* and DT40 TDP1 no CPT inconclusive.
COc1cccc2c1C(=O)c1c(O)c3c(c(O)c1C2=O)C[C@@](O)(C(C)=O)C[C@H]3O[C@H]1C[C@H](N)[C@H](O)[C@H](C)O1 was read as ALOX12 inh 34%[57.4 µM].
`COc1ccc(NC(=O)CSc2nc3c(sc4ccccc43)c(=O)n2CCCN2CCCC2)cc1` gave ELG1 repair inh 4%, DT40 TDP1 CPT 21µM*, VP16 counter inconclusive, DT40 TDP1 no CPT inconclusive and RORgamma inh inconclusive.
For O=C(Nc1ccc(F)cc1)N1CC2CC(C1)[C@H]1CCCC(=O)N1C2 (stereo not given in full) the results were ALOX12 inh 57%.
`CNC(=S)N/N=C(\C)c1ccc(C(C)(C)C)cc1` gave ELG1 repair inh inconclusive, ALOX12 inh 6%, DT40 TDP1 CPT -6%, VP16 counter 0.89µM*, DT40 TDP1 no CPT -1% and RORgamma inh 1.1µM*.
For Cc1cc(C(=O)CSc2nc3ccccc3o2)c(C)n1C1CC1 the results were ELG1 repair inh inconclusive, ALOX12 inh -6%, DT40 TDP1 CPT 21µM*, VP16 counter -12%, DT40 TDP1 no CPT 15µM* and RORgamma inh 24%.

Screening data: PubChem BioAssay, National Center for Advancing Translational Sciences (NCATS)
